Experimental data as given in PubChem BioAssay (Tox21).
Values without a mark were called inactive. A call without a number means that no potency is given here. The source made the active and inactive calls. Calls come from the whole dose curve; as a rule, active = well fitted cell-killing curve with a large enough effect in the repeat runs; inconclusive = weak or mixed curves, or effect the other way; inactive = flat fitted curve, though single readings scatter.

Experiment: qHTS assay to identify small molecule HDAC inhibitors - cell viability counter screen (AID 1259365); note: nearly all actives have a fitted effect of over 50% in size
Conditions: HCT-116 viability, CellTiter-Glo ATP luminescence, 2 h; series mostly up to 92.4 µM
Source text: U.S. Tox21 Program National Center for Advancing Translational Sciences [NCATS] NIH Chemical Genomics Center [NCGC] U.S. Environmental Protection Agency [EPA] National Institutes of Environmental Health Sciences [NIEHS] National Toxicology Program [NTP] U.S. Food and Drug Administration [FDA] Tox21 Assay Overview: Histone deacetylases (HDACs) are a group of epigenetic enzymes that regulate gene expression by histone deacetylation. HDACs are capable of introducing epigenetic modifications and such aberrations contribute to the onset and progression of several human diseases, thus making HDACs a popular therapeutic target. For identifying endogenous class I/II HDAC inhibitors a homogenous, luminogenic HDAC I/II cell based assay was used to measure the relative activity of class I and II HDACs from cells. Wild type HCT-116 cells were used to screen Tox21 compound libraries for identifying class I/II HDAC inhibitors.
Tox21 Assay Protocol Summary: HCT-116 cells were dispensed at 1,500 per well in 5uL of culture medium into white solid bottom 1536-well plates (Greiner Bio-One, Monroe, NC) using a Multidrop Combi (Thermo Scientific, Waltham, MA) dispenser. The assay plates were incubated at 37 C and 5% CO2 for an overnight, and then 23nL of compounds dissolved in DMSO and positive control were transferred using a Pintool station (Wako, San Diego, CA). The assay plates were incubated at 37C and 5% CO2 for 2hr. After compound treatment, 4uL of CellTiter-Glo reagent (Promega Corporation, Madison, WI) was added to each well of the assay plates using Flying Reagent Dispenser (FRD, Aurora Discovery, San Diego, CA) and incubated the assay plates at room temperature for 30min. The luminescence signal was quantified using a ViewLux plate reader (Perkin Elmer, Shelton, CT).
Potency is the fitted concentration of half-maximal effect.

| SMILES | Potency | activity change, negative = cytotoxicity |
| --- | --- | --- |
| CCOC(=O)C(O)c1ccccc1 (stereo not given) | inactive |  |
| CC(=O)c1ccc2c(c1)N(CCCN(C)C)c1ccccc1S2 | inactive |  |
| CCOCC(O)COc1ccc(NC(=O)CC[S+](C)C)cc1 (stereo not given) | inactive |  |
| Cc1ccc(N=Nc2c(O)c(C(=O)O)cc3ccccc23)c(S(=O)(=O)O)c1 | inactive |  |
| Cc1oc2c(NC(=O)c3c(Cl)cccc3Cl)cccc2c1C(C)(C)O | inactive |  |
| CCCCCCCCCCCCCCCCOS(=O)(=O)O | inactive |  |
| CCOC(=O)C1=C[C@]2(CC)CCCN3CCc4c(n1c1ccccc41)[C@@H]32 | inactive |  |
| Nc1ccc(S(=O)(=O)Nc2ccccc2)cc1 | inactive |  |
| Clc1ccc2c(c1)CCc1cccnc1C2=C1CCNCC1 | inactive |  |
| CCCCCCCCCOS(=O)(=O)O | inactive |  |
| Cc1ccccc1S(=O)(=O)O | inactive |  |
| CC(C)=CCC/C(C)=C/CC/C(C)=C/CO | inactive |  |
| CC(=O)[O][Al][O]C(C)=O | inactive |  |
| CCCCOC(=O)CCCCCCCC(=O)OCCCC | inactive |  |
| COc1cc2nc(N3CCN(C(=O)C4COc5ccccc5O4)CC3)nc(N)c2cc1OC (stereo not given) | inactive |  |
| Brc1c2ccccc2cc2ccccc12 | inactive |  |
| Cc1ccc(C(=O)Oc2ccc(C(O)CNC(C)(C)C)cc2OC(=O)c2ccc(C)cc2)cc1 (stereo not given) | inactive |  |
| CNC(=O)CN(CCN(CCN(CC(=O)[O-])CC(=O)NC)CC(=O)[O-])CC(=O)[O-].O.[Gd+3] | inactive |  |
| O=C1[C@H]2CCCC[C@H]2C(=O)N1CCCCN1CCN(c2nsc3ccccc23)CC1 | inactive |  |
| COc1ccc2cccc(CCNC(C)=O)c2c1 | inactive |  |

| SMILES | Potency | activity change, negative = cytotoxicity |
| --- | --- | --- |
| CC(C)Nc1ccc(NC(C)C)c2c1C(=O)c1ccccc1C2=O | 12.7 µM (active) |  |
| CN1Cc2cc(C(=O)N3CCC(C4CCNCC4)CC3)ccc2NC(CC(=O)O)C1=O (stereo not given) | inactive |  |
| Cc1cccc(C)c1OCC(=O)N[C@@H](Cc1ccccc1)[C@@H](O)C[C@H](Cc1ccccc1)NC(=O)[C@H](C(C)C)N1CCCNC1=O | inactive |  |
| CCCCCCCCCCCc1ccccc1 | inactive |  |
| N=c1ccn2c(n1)O[C@H]1[C@H](O)[C@@H](CO)O[C@H]12 | inactive |  |
| CCN(CC)c1ccc(C(=C2C=CC(=[N+](CC)CC)C=C2)c2cc(S(=O)(=O)O)ccc2S(=O)(=O)[O-])cc1 | 11.9 µM (active) |  |
| OCc1cc(C(O)CNCCCCCCOCCCCc2ccccc2)ccc1O (stereo not given) | inactive |  |
| CCCCCCCCCc1ccc(OCCOCCO)cc1 | inactive |  |
| CC(C)O.CC(C)O.CCOC(=O)/C=C(\C)O.CCOC(=O)/C=C(\C)O.[Ti] | inactive |  |
| CCCCCCCCCCCCCCOS(=O)(=O)O | inactive |  |
| C=C(C)C(=O)OCC | inactive |  |
| C[C@@H]1C[C@H]2O[C@@]3(O[C@@H]2C(C)(C)O)[C@H](O)[C@@]2(C)[C@@H]4CC[C@H]5C(C)(C)[C@@H](O[C@@H]6OC[C@@H](O)[C@H](O)[C@H]6O)CC[C@@]56C[C@@]46CC[C@]2(C)[C@@H]13 | inactive |  |
| CCCCNc1ccc(C(=O)OCCOCCOCCOCCOCCOCCOCCOCCOCCOC)cc1 | inactive |  |
| COc1cccc(N(C)C(=S)Oc2ccc3c(c2)CCCC3)n1 | inactive |  |
| O=C(O)C1(C(=O)Nc2ccc(Cl)cc2Cl)CC1 | inactive |  |
| CCCCc1nc2cccnc2n1Cc1ccc(-c2ccccc2-c2nnn[nH]2)cc1 | inactive |  |
| O=C(Cl)c1cc(C(=O)Cl)cc(C(=O)Cl)c1 | inactive |  |
| O=CC1CC=CCC1 (stereo not given) | inactive |  |
| CCCCCCCC#N | inactive |  |
| Cc1[nH]c(C)c(Cl)c(=O)c1Cl |  | 8.49% [at 19 µM] |
